From PubChem BioAssay (NCI)
Compounds without any hit were thinned out: in the full panel of roughly 83,000, 20% have a hit.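 Step 1: grow cells in 96-well plates. Step 2: add test compound at a single concentration. Step 3: incubate 48 h. Step 4: record percent growth.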 The source made the active and inactive calls. Rule for the calls: active = growth percent below 10; inactive = the rest.

How the values were obtained:
Assay in all cases: NCI-60 one-dose screen, 48 h (100 = growth as untreated, 0 = no growth, -100 = all killed)
Conditions in all cases: 10 µM unless noted
SK-MEL-2 melanoma = tested on: SK-MEL-2 melanoma
EKVX NSCLC = tested on: EKVX NSCLC
SN12C renal = tested on: SN12C renal
UO-31 renal = tested on: UO-31 renal
TK-10 renal = tested on: TK-10 renal
CAKI-1 renal = tested on: CAKI-1 renal
CCRF-CEM leukemia = tested on: CCRF-CEM leukemia
MOLT-4 leukemia = tested on: MOLT-4 leukemia
SR leukemia = tested on: SR leukemia
RPMI-8226 leukemia = tested on: RPMI-8226 leukemia
OVCAR-8 ovarian = tested on: OVCAR-8 ovarian
OVCAR-5 ovarian = tested on: OVCAR-5 ovarian
OVCAR-4 ovarian = tested on: OVCAR-4 ovarian
SK-OV-3 ovarian = tested on: SK-OV-3 ovarian
IGROV1 ovarian = tested on: IGROV1 ovarian
OVCAR-3 ovarian = tested on: OVCAR-3 ovarian
HS 578T breast = tested on: HS 578T breast
NCI/ADR-RES ovarian = tested on: NCI/ADR-RES ovarian
A498 renal = tested on: A498 renal
ACHN renal = tested on: ACHN renal

Structure (SMILES)	growth (SK-MEL-2 melanoma)	growth (EKVX NSCLC)	growth (SN12C renal)	growth (UO-31 renal)	growth (TK-10 renal)	growth (CAKI-1 renal)	growth (CCRF-CEM leukemia)	growth (MOLT-4 leukemia)	growth (SR leukemia)	growth (RPMI-8226 leukemia)	growth (OVCAR-8 ovarian)	growth (OVCAR-5 ovarian)	growth (OVCAR-4 ovarian)	growth (SK-OV-3 ovarian)	growth (IGROV1 ovarian)	growth (OVCAR-3 ovarian)	growth (HS 578T breast)	growth (NCI/ADR-RES ovarian)	growth (A498 renal)	growth (ACHN renal)
O=C(CSc1nc2sc3c(c2c(=O)n1Cc1ccccc1)CCCC3)N1CCN(c2ccccc2)CC1	106% (inactive)	99.6% (inactive)	110% (inactive)	76.8% (inactive)	104% (inactive)	92.9% (inactive)	97.7% (inactive)	92.8% (inactive)	101% (inactive)	94.1% (inactive)	97.9% (inactive)	102% (inactive)	96.1% (inactive)	92.1% (inactive)	103% (inactive)	106% (inactive)	101% (inactive)	94.8% (inactive)	–	–
COc1cccc(C(Cc2ccccc2)Nc2ccccc2)c1OC (stereo not drawn)	83% (inactive)	96.1% (inactive)	103% (inactive)	85.4% (inactive)	96.7% (inactive)	–	87.5% (inactive)	78.6% (inactive)	102% (inactive)	–	99% (inactive)	103% (inactive)	98.1% (inactive)	91.3% (inactive)	86.8% (inactive)	98.4% (inactive)	106% (inactive)	98.2% (inactive)	90% (inactive)	–
COc1cccc(NC(=O)c2cccc(-c3cc(=O)c4c(OC)c(OC)c(OC)cc4o3)c2)c1	75.7% (inactive)	81.3% (inactive)	62.3% (inactive)	31.6% (inactive)	78.8% (inactive)	74.7% (inactive)	40.5% (inactive)	48.5% (inactive)	41.9% (inactive)	–	47% (inactive)	90.1% (inactive)	62.6% (inactive)	109% (inactive)	53.3% (inactive)	66.6% (inactive)	46.2% (inactive)	64.8% (inactive)	–	–
COc1cc(C(=O)/C=C/c2c(C)n([O-])c3ccc(Cl)cc3[n+]2=O)cc(OC)c1OC	59.6% (inactive)	80.9% (inactive)	56.3% (inactive)	43% (inactive)	46.1% (inactive)	–	-30.6% (active)	6.41% (active)	-5.8% (active)	-35.2% (active)	23% (inactive)	86.6% (inactive)	70.7% (inactive)	87.3% (inactive)	-30.3% (active)	23.2% (inactive)	86.3% (inactive)	–	100% (inactive)	–
COc1ccc(-c2cnc(N)nc2-c2ccc(OC)cc2O)cc1	112% (inactive)	96.8% (inactive)	98.5% (inactive)	70.2% (inactive)	99.1% (inactive)	86.5% (inactive)	82.4% (inactive)	77.2% (inactive)	66.9% (inactive)	–	89.5% (inactive)	–	86.5% (inactive)	103% (inactive)	83.8% (inactive)	108% (inactive)	157% (inactive)	85.7% (inactive)	99.8% (inactive)	–
C=C1C(=O)O[C@H]2[C@H]1CC/C(COC(=O)CCCc1c[nH]c3ccccc13)=C\CC[C@@]1(C)O[C@@H]21	88.4% (inactive)	74.3% (inactive)	54.8% (inactive)	58.5% (inactive)	94.7% (inactive)	–	–	3.73% (active)	–	-17.6% (active)	66.3% (inactive)	94.7% (inactive)	65.8% (inactive)	98.2% (inactive)	45.8% (inactive)	28.3% (inactive)	74% (inactive)	72.2% (inactive)	103% (inactive)	59.5% (inactive)
O=C1Nc2cc(-c3ccncc3)ccc2/C1=C/c1ccc[nH]1	106% (inactive)	46.9% (inactive)	99.5% (inactive)	73.7% (inactive)	95.7% (inactive)	87.9% (inactive)	104% (inactive)	96.4% (inactive)	15% (inactive)	81.8% (inactive)	101% (inactive)	76.9% (inactive)	37.3% (inactive)	93.3% (inactive)	80.8% (inactive)	85.2% (inactive)	107% (inactive)	94.6% (inactive)	–	–
COc1ccc(CNCCN2C(=O)c3ccc4c5c(ccc(c35)C2=O)C(=O)N(CCNCc2ccc(OC)cc2)C4=O)cc1	-74.2% (active)	-69.3% (active)	-87.9% (active)	-76.6% (active)	-61.7% (active)	-53.8% (active)	-16.3% (active)	-36.1% (active)	-29.4% (active)	-35.2% (active)	-67.3% (active)	-72.7% (active)	-99.5% (active)	-68.1% (active)	-58.4% (active)	-95.5% (active)	-41.1% (active)	-25.9% (active)	–	–
COc1ccc(NC(=O)c2sc3nc(C)c(C(O)c4ccc(OC)cc4)cc3c2N)cc1 (stereo not drawn)	45.6% (inactive)	47.9% (inactive)	33% (inactive)	20.6% (inactive)	60.7% (inactive)	30.4% (inactive)	21.7% (inactive)	15.8% (inactive)	4.21% (active)	–	20.4% (inactive)	50.6% (inactive)	50.4% (inactive)	38.5% (inactive)	29.1% (inactive)	16.7% (inactive)	20.1% (inactive)	16.1% (inactive)	12.6% (inactive)	–
O=S(=O)(c1ccc(N/N=C\c2ccccc2)cc1)c1ccc(N/N=C/c2ccccc2)cc1	76.5% (inactive)	73.7% (inactive)	64.9% (inactive)	88.3% (inactive)	59.4% (inactive)	67.7% (inactive)	88.7% (inactive)	82.4% (inactive)	–	85.6% (inactive)	30.3% (inactive)	84.7% (inactive)	44.7% (inactive)	74% (inactive)	72.1% (inactive)	72.2% (inactive)	–	53.1% (inactive)	–	–
COc1ccc(CNC(=O)COc2ccc(/C=N/Nc3nc4ccccc4s3)cc2)cc1	63.9% (inactive)	52% (inactive)	30.8% (inactive)	60.7% (inactive)	86.9% (inactive)	27.9% (inactive)	62.4% (inactive)	76.5% (inactive)	–	27.3% (inactive)	22.3% (inactive)	66.9% (inactive)	-37.5% (active)	–	28.8% (inactive)	25.3% (inactive)	13.3% (inactive)	23.3% (inactive)	-19.5% (active)	–
COC(=O)Nc1ccc(NC(=O)OC)cc1	88.5% (inactive)	103% (inactive)	104% (inactive)	87.6% (inactive)	94.4% (inactive)	93.4% (inactive)	68.1% (inactive)	100% (inactive)	105% (inactive)	89.4% (inactive)	94.6% (inactive)	114% (inactive)	112% (inactive)	90.9% (inactive)	120% (inactive)	111% (inactive)	102% (inactive)	–	97.2% (inactive)	–
CN(C)c1ccc(-c2c(C#N)c(N)n3nc(N)c(C#N)c3c2C#N)cc1	88.3% (inactive)	76.5% (inactive)	72.3% (inactive)	75.5% (inactive)	82.4% (inactive)	–	–	90% (inactive)	62.1% (inactive)	32.2% (inactive)	83.7% (inactive)	–	101% (inactive)	71.3% (inactive)	55.7% (inactive)	85.3% (inactive)	93.2% (inactive)	90.4% (inactive)	106% (inactive)	86.5% (inactive)
C#CC(=O)Nc1cccc(Nc2nc3c(c(NCc4ccccc4)n2)CCCC3)c1	-69.1% (active)	-62.3% (active)	-30.7% (active)	-91.6% (active)	-97.2% (active)	-85.4% (active)	-8.54% (active)	-24.9% (active)	-27% (active)	-23.7% (active)	-89.6% (active)	–	-95.3% (active)	-98.5% (active)	-42.6% (active)	-82.9% (active)	-5.41% (active)	5.07% (active)	–	–
CCCCCCC/C=C/[C@H]1O[C@]2(O)C(=O)C=C3C[C@@H](O[C@@H]4O[C@H](CO)[C@@H](O)C(O)[C@@H]4O)C[C@@H]3[C@H]2C=C1C (stereo partly drawn)	-28.5% (active)	72.4% (inactive)	1.69% (active)	-88.1% (active)	4.93% (active)	–	9.27% (active)	-6.66% (active)	–	-23.6% (active)	-20.5% (active)	12% (inactive)	29.6% (inactive)	57.6% (inactive)	-7.08% (active)	-75.4% (active)	29.1% (inactive)	-6.45% (active)	71.2% (inactive)	-4.43% (active)
CCCCCCCCN1C(=O)/C(=c2\sc3n(c2=O)C2C(NN=3)N(CC)C(=O)N2CC)c2ccccc21 (stereo not drawn)	86.8% (inactive)	73.9% (inactive)	86.1% (inactive)	66.8% (inactive)	110% (inactive)	49.3% (inactive)	–	101% (inactive)	77.5% (inactive)	105% (inactive)	85.7% (inactive)	81.6% (inactive)	94.2% (inactive)	90.6% (inactive)	86.5% (inactive)	98.6% (inactive)	40.4% (inactive)	82.2% (inactive)	86.9% (inactive)	–
